Consider 12 compounds from PubChem BioAssay (NCATS).

Inconclusive results are not listed. The source made the active and inactive calls. Calls follow the shape of the dose curve; as a rule, active = well fitted inhibition curve with a large enough effect; inconclusive = small, poorly fitted or top-dose-only effect; inactive = flat fitted curve, though single readings scatter.
% is scaled to controls: 0 for no effect and ±100 for the full control effect; potency is read from the fitted curve at half-maximal effect.

The test in a line: P-glycoprotein substrates identified in KB-8-5-11 adenocarcinoma cell line, qHTS therapeutic library screen (AID 1346987). Also: nearly all actives have a fitted effect of over 65% in size. The settings on record: KB-8-5-11 (P-gp overexpressing) viability, CellTiter-Glo, 72 h; series mostly up to 44.5 µM; activity change, negative = cytotoxicity: at the top concentration. The essentials:
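P-gp-mediated resistance screen: KB-8-5-11 cells treated 72 h with compounds in dose-response. CellTiter-Glo viability.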
A general note: Quantitative high-throughput screening tests each substance at several concentrations.
For `COC1CC(OC2CCC3(C)C(=CCC4C3CCC3(C)C(C(C)OC5OC(COC6OC(CO)C(O)C(O)C6O)C(O)C(O)C5O)CCC43O)C2)OC(C)C1OC1OC(C)C(O)C(OC)C1O` (configuration not stated), the outcome was “inactive [at 9.29 µM]”.

Turning to `OCCCCC#Cc1cncc(OC[C@@H]2CCN2)c1`, the “activity change, negative = cytotoxicity” value was 1.45% (inactive). The same measure, in the same setting: the same measure for `CC(=O)OC1CC(O)C2(C)C(CC(OC(C)=O)C3(C)C2CCC2(C)C(c4ccoc4)C(=O)C4OC423)C1(C)C` (configuration not stated): -2.4% [at 17.3 µM] (inactive).

For the compound `COC1CC(O[C@H]2CC[C@]3(C=O)C4CC[C@]5(C)[C@@H](C6=CC(=O)OC6)CC[C@]5(O)[C@@H]4CC[C@]3(O)C2)OC(C)C1O[C@@H]1O[C@H](CO)[C@@H](O)[C@H](O)[C@H]1O` (some centres not stated), the Potency is 0.153 µM (active). On to `CC(C)(O)[C@H]1O[C@H]2CC[C@@]3(C)[C@@](O)(CC[C@H]4Cc5c([nH]c6ccccc56)[C@@]43C)C2=CC1=O`, for which the “activity change, negative = cytotoxicity” value was -6.52% [at 17.3 µM] (inactive). Same read-out and setting: the same measure for `CN1C(=O)c2ccccc2NC(=O)C1Cc1ccccc1` (configuration not stated): 2.5% (inactive). Same read-out and setting: the same measure for `CC(C)C1(OO)C=C2C(=O)CC3C(C)(C(=O)O)CCCC3(C)C2CC1` (configuration not stated): 6.94% (inactive).

Regarding `Cc1cc(C(=O)CN2CCCC2)c(C)n1-c1ccc(F)cc1`, the Potency result was “inactive”. Consider `COC(=O)[C@@]12C(=O)C(C)C(=O)[C@]1(C)C(C)=C[C@H]1[C@]3(C=O)CC[C@H](OC(C)=O)C(C)(C)[C@H]3CC[C@@]12C` (some centres not stated), for which the “activity change, negative = cytotoxicity” value is -4.84% [at 17.3 µM] (inactive). The same measure, in the same setting: the same measure for `CCc1[nH]c2ccc(OC)cc2c1CCN(C)C`: -5.5% (inactive); for `CC(C)[C@@H](CN1CC[C@@](C)(c2cccc(O)c2)[C@@H](C)C1)NC(=O)[C@H]1Cc2ccc(O)cc2CN1`: 9.89% (inactive). `CCN1C[C@]2(COC)[C@H](O)C[C@H](OC)[C@]34[C@@H]5C[C@]6(O)[C@H](OC(=O)c7ccccc7)[C@@H]5[C@@](O)([C@H]([C@H](OC)[C@H]23)[C@@H]14)[C@@H](O)[C@@H]6OC`: the outcome was inactive.
